Assay outcomes from PubChem BioAssay.
Hits are enriched below; roughly 3.5% of the tested compounds scored in any of these assays.
MITF primary – human MITF inhibition, primary screen. O75030. AlphaScreen MITF homodimerization, bead proximity signal. inhibition, % at 2.6 µM. 0.91% of 650,000 active. AID 1259374; in the data active means inhibition above about 50%;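 further: 0% = vehicle wells with protein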
Target sequence (O75030 whole entry, looked up): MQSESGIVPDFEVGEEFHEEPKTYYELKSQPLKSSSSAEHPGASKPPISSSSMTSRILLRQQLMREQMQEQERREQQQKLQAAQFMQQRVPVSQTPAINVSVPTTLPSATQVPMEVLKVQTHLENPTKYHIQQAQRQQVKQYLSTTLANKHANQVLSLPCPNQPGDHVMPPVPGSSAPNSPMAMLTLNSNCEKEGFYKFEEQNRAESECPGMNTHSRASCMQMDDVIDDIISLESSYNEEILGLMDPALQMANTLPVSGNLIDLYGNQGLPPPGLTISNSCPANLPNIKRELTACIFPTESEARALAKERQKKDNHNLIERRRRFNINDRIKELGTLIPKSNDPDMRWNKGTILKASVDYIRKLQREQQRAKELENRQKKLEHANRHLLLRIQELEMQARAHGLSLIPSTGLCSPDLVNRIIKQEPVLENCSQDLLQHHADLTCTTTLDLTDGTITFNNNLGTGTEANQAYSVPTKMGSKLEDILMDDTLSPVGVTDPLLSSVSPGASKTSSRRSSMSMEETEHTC
GPR151 ag – human GPR151 activation; Q8TDV0; PathHunter beta-arrestin GPR151 cells, luminescence; activation, % at 11.2 µM; 1% of 650,000 active; AID 1508602; in the data active means activation above about 4.9%;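 further: 0% = median of compound wells and 100% = cells with positive control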
FBW7 activator – human FBW7 E3 ligase activation, primary screen; AlphaScreen FBW7–phospho-cyclin E peptide binding, activator screen; 0.13% of 650,000 active; normalized activity (activation), % at 26.1 µM; AID 1259310; in the data active means normalized activity above about 1.9%;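 further: purified mutant Fbw7 with reduced substrate affinity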
TEAD-YAP inh – TEAD-YAP interaction inhibition. HEK-TIYL cells, TEAD-Gal4/YAP UAS-luciferase luminescence. inhibition, % at 9.12 µM. 1.4% of 640,000 active; in the data active means inhibition above about 32%;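 further: 0% = median of test compound wells and 100% = reference inhibitor wells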
* marks the source's active call; other numbers are inactive results; . = no result given; ! = not active in a repeat.

SMILES	MITF primary	GPR151 ag	FBW7 activator	TEAD-YAP inh
c1ccc(Oc2cccc(CSc3nc4ccccc4[nH]3)c2)cc1	6.7	-0.6	0.0	34.0*
FC(F)(F)c1cccc(N2CCN(Cc3cccnc3)CC2)c1	45.6	-0.8	-0.1	6.8
CCOc1cc(/C=N/NC(=O)C(=O)N/N=C/c2ccc(O)c(OCC)c2)ccc1O	-1.2	0.7	0.0	4.0
Cc1ccc(Nc2nc3nonc3nc2Nc2ccccc2OC(=O)c2ccccc2)cc1C	-3.4	-1.6	-0.4	-16.4
Cc1cc(C(=O)N=c2sc3cc4c(cc3n2C)OCCO4)n(C)n1	7.3	-1.7	-0.1	-15.5
Cc1ccccc1NC(=O)Cn1nnc(C(=O)NCc2cccs2)c1N	-11.6	-0.6	0.0	46.2*
O=C(NCc1ccco1)c1cccn2c(=O)c3cc4ccccc4cc3nc12	-5.1	-1.3	-0.3	-7.5
CN1CCN(c2ccc(-c3cccc(C(=O)NCc4nc5ccccc5[nH]4)c3)cc2)CC1	2.5	2.7	-0.1	68.0*
CCOC(=O)N1CC=C2C(C#N)=C(N)C(C#N)(C#N)C(C)C2C1 (stereo not given)	9.3	0.6	0.0	67.6*
CN(C)CP(=O)(O)CCc1ccccc1	1.4	-0.9	5.1*	7.9
Cc1ccc2ccc(C(Nc3ccccn3)c3ccc(F)cc3)c(O)c2n1 (stereo not given)	14.9	-1.1	-0.1	19.6
O=C(COc1ccccc1O)Nc1ccc(I)cc1	0.1	1.7	-0.2	1.8
Cc1ccc(-n2ncc3c(NCCCn4ccnc4)ncnc32)cc1C	18.9	-1.1	0.0	-26.1
Nc1c(-c2ccccc2)cnc2c(-c3ccccc3)cnn12	-3.6	0.4	0.1	40.9*
CCOC(=O)c1cc2sc(Br)cc2n1CC(=O)N(C)C	-12.1	0.5	-0.2	34.4*
O=C(N/N=C/C=C/c1ccccc1Cl)C(O)c1ccccc1 (stereo not given)	-11.2	0.0	0.0	-27.5
CC(=O)OC1c2cc(C)ccc2NC(c2ccc(Cl)cc2)C1(C)C (stereo not given)	8.4	1.4	0.3	14.3
Cc1nc2ccccn2c1C(=O)N/N=C/c1ccc(Cl)cc1Cl	-8.5	-0.2	-0.1	11.3
CN(C)c1ccc(/C=C(/C#N)c2ccc(C#N)cc2)cc1	6.8	3.6	0.8	-60.3
O=C(Nc1nc(-c2c[nH]c3ccccc23)cs1)C1CCCC1	-0.8	-1.4	0.1	-56.2
CCCCS(=O)(=O)CC(COC(=O)c1ccccc1)S(=O)(=O)CCCC (stereo not given)	11.1	-0.2	0.1	33.3*
COc1ccc2c(c1)C(C)=CC(C)(C)N2S(=O)(=O)c1ccc(Cl)cc1	-1.9	0.6	-0.1	48.0*
CCC1=NN2C(=N)/C(=C\c3cccc(OCCOc4cc(C)ccc4C)c3)C(=O)N=C2S1	62.8*	-1.4	-0.1	-56.5
COc1ccc(C2(C(=O)NC(C)c3nc(-c4cccnc4)n[nH]3)CC2)cc1 (stereo not given)	8.5	0.0	-0.1	50.8*
CCOC(=O)c1cn(CC(=O)Nc2cc(C)cc(C)c2)nn1	-3.1	4.4	0.1	-11.2
SMILES	MITF primary	GPR151 ag	FBW7 activator	TEAD-YAP inh
O=C(Nc1ccon1)C12CC3CC(C1)CC(n1cnc([N+](=O)[O-])n1)(C3)C2	0.2	0.6	-0.2	7.5
NC(=O)c1ccc(-c2nc(Nc3ccc(Oc4ccccc4)cc3)c3ncn(-c4ccsc4)c3n2)cc1	15.4	0.2	0.3	5.0
O=[N+]([O-])c1cccc(C(Nc2nccs2)c2ccc3cccnc3c2O)c1 (stereo not given)	36.8	-0.7	-0.4	37.9*
O=C(NC1CCCCCCCCCCC1)c1ccc([N+](=O)[O-])cc1Cl	-12.9	1.3	-0.1	-13.2
Cn1c(O)c(C=NC(CC(=O)O)C(=O)O)c(=O)n(C)c1=O (stereo not given)	-6.5	-0.8	-0.1	-2.5
CCCCC[C@](C)(O)/C=C/[C@H]1[C@H](O)CC(=O)[C@@H]1C/C=C\CCCC(=O)O	-11.1	0.7	.	.
CCOC(=O)c1[nH]c2ccccc2c1NC(=O)CN(CC)CC	-1.3	0.3	0.5	1.1
Cc1cc(OCCCN2CCNCC2)ccc1[N+](=O)[O-]	34.5	3.0	0.1	-0.1
COc1ccc2c(c1)CC(c1nc3ccc(-c4cn[nH]c4C)cc3c(=O)[nH]1)CO2 (stereo not given)	3.9	-0.1	0.0	32.5*
Cc1ccc(C)c(CSc2nc3ccsc3c(=O)n2CCCCC(=O)O)c1	1.6	0.4	0.0	57.4*
Oc1ccc(C2(c3ccccc3)CCCCC2)cc1	15.7	-1.0	0.2	1.8
O=C(O)c1nccnc1C(=O)Nc1ccccc1F	10.1	-1.2	0.3	-4.2
Nn1c(SCC(=O)NC(c2ccccc2)c2ccccc2)nnc1C1CC1	-19.0	-0.6	0.0	11.5
COc1ccccc1/C=C1\C(=O)ON=C1c1ccccc1	70.4*	0.8	-0.3	-72.9
CC(=O)c1ccc(NC(=O)CSc2ccc(F)cc2)cc1	-0.3	0.4	-0.1	-34.6
OCCNCCNCc1ccc2[nH]c3ccccc3c2c1	-1.4	-1.3	0.5	3.0
COc1ccc2c(c1)c(CC(=O)Nc1ncccc1C)c(C)n2C(=O)c1ccc(Cl)cc1	16.5	0.5	0.0	6.3
CC(=O)N(Cc1ccc(F)cc1)C1=C(NCCc2ccccc2)C(=O)c2ccccc2C1=O	15.2	2.4	-0.3	59.8*
O=C(NCc1ccc(C(F)(F)F)nc1)c1ccc2cncc(-c3ccccc3)c2n1	12.8	1.5	-0.2	48.7*
Cc1nc2ccccn2c1C(=O)N/N=C/c1c(O)ccc2ccccc12	30.0	-1.4	-1.3	71.2*
Cc1ccc2oc(-c3cccc(N)c3)nc2c1	4.5	-8.9	-0.1	-6.5
O=C(COc1ccc(Cl)cc1Cl)Nc1cccc(-c2cn3c(n2)SCC3)c1	8.1	-0.4	0.1	68.5*
COc1ccc(/C=C2/C(=O)NC(=O)N(c3ccc(C(C)C)cc3)C2=O)cc1O	2.1	-1.0	1.9*	-7.3
Cc1ccc(C)n1-c1cc(C(=O)O)ccc1Cl	76.4*	-1.0	-0.6	5.6
COc1cc(-c2cnc3c(NCc4cccs4)nccn23)cc(OC)c1OC	-1.5	0.2	1.9*	38.3*
SMILES	MITF primary	GPR151 ag	FBW7 activator	TEAD-YAP inh
COc1cc(OC)c2c(=O)c(-c3ccc4c(c3)OCO4)coc2c1	-5.6	0.4	0.0	-65.8
c1csc(-c2nc(NC3CC3)c3ncn(-c4ccsc4)c3n2)c1	9.9	-2.4	-0.1	33.8*
Cc1ccccc1OCC(=O)Nc1ccc(Cl)cc1	9.6	-0.5	0.1	-41.5
CC(C)(C)c1nnc(NC(=O)c2ccc([N+](=O)[O-])cc2)s1	12.6	-0.1	0.6	-2.4
Cc1cc(Nc2ccccc2)nc(N2CCN(C(=O)C(C)(C)C)CC2)n1	-4.7	1.1	-0.1	31.9*
CC1=C(C(=O)OCc2ccccc2)C(c2cn(-c3ccccc3)nc2-c2ccc(F)cc2)C(C(=O)OCc2ccccc2)=C(C)N1	33.9	0.8	1.9*	-8.5
COc1cc(/C=C2/C(=O)ON=C2c2ccccc2)cc(OC)c1OC	56.4*	-0.7	-0.1	1.9
OCc1ccc(-c2cnc3ccc(NCc4ccc5c(c4)OCO5)nn23)cc1	11.4	-1.0	0.7	57.7*
